# Measurements: PubChem BioAssay (NCI)
# Compounds without any hit were thinned out: in the full panel of roughly 83,000, 20% have a hit.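 Plates (96-well) were seeded with cells, treated with compound at one concentration, and incubated for 48 hours before percent growth was determined.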 Values without a mark were called inactive. Active and inactive are the calls of the source. How the source made its calls: active means growth percent below 10; inactive means the rest.
# Test system: MDA-MB-468 breast
# Assay: NCI-60 one-dose screen, 48 h (100 = growth as untreated, 0 = no growth, -100 = all killed)
# Conditions: 10 µM unless noted
row,Structure (SMILES),growth
1,Nc1c(C(=O)Nc2cccc3c2OCCO3)sc2nc3c(cc12)CN(Cc1ccccc1)CC3,38.8%
2,Cn1c(=O)c2c(-c3ccccc3F)n(-c3ccc4c(c3)OCO4)cc2n(C)c1=O,83.2%
3,CCCCCCCCCCNC(=O)CCl,67.8%
4,CN1CCN(CC(=O)Nc2cccc(-n3cc(-c4ccncc4)c(-c4ccc(Cl)c(O)c4)n3)c2)CC1,10.7%
5,C[N+]1(C)C2CC[C@@H]1CC(OC(=O)C(O)c1ccccc1)C2 (stereo not given in full),103%
6,C=CC(=O)Nc1ccc2ncnc(Nc3cccc(NS(=O)(=O)CCC)c3Cl)c2c1,-31.9% (active)
7,CC(C)(C)c1ccc(OP(=S)(N/N=C/c2ccccc2O)Oc2ccc(C(C)(C)C)cc2)cc1,35.4%
8,COc1ccc(-c2cc(-c3nnc(SCC(=O)Nc4ccc(C(C)=O)cc4)o3)c3ccccc3n2)cc1,45.5%
9,CCOc1c(C#N)c(Nc2ccc(S(N)(=O)=O)cc2)c(C#N)c2nnc(C)n12,105%
10,COc1nc2ccccc2cc1/C=C1/C=C(c2ccccc2)NC1=O,29%
11,CCN(Cc1ccc(CN(CC)C(=O)C(Cl)(Cl)Cl)cc1)C(=O)C(Cl)(Cl)Cl,62.5%
12,CCc1cccc2c1S/C(=C/c1ccc(Cl)cc1)C2=O,93.6%
13,Cc1cccc[n+]1C1c2ccccc2-c2ccccc21,68.5%
14,CS(=O)(=O)OCCN(CCOS(C)(=O)=O)c1ccc(/C=N/Nc2ccc([N+](=O)[O-])cc2[N+](=O)[O-])cc1,87.9%
15,COc1cnc2c(c1)C(=O)c1c-2n(CCCCl)c(=O)c2ccncc12,34.1%
16,Cc1cc(C)c([O-])c(CN(C)CCN(C)Cc2cc(C)cc(C)c2[O-])c1.O=C([O-])c1cccc(C(=O)[O-])n1.[Ti+4],-8.96% (active)
17,C#C[C@]1(O)CC[C@H]2[C@@H]3CC=C4c5sc(Nc6ccccc6)nc5CC[C@]4(C)[C@H]3CC[C@@]21C,7.27% (active)
18,CC(C)(C)n1cc(-c2ccnc(NCCCNS(=O)(=O)c3ccc(Br)cc3)c2)c(-c2cccc(O)c2)n1,3.51% (active)
19,CCOC(=O)c1cnc2ccccc2c1Cl,97.4%
20,CC(=O)CC1CCCC1c1ccc2ccccc2c1 (stereo not given),101%

row,Structure (SMILES),growth
1,CCCCNC(=O)NS(=O)(=O)c1ccc(N2N=C(c3cc(C)ccc3C)CC2c2cc(OC)c(OC)c(OC)c2)cc1 (stereo not given),24.4%
2,O=S(=O)(NCCNc1nccc(-c2c(-c3ccc(F)cc3)nc3sccn23)n1)c1ccc2ccccc2c1,76.4%
3,CCOC(=O)C#Cc1c(C(=O)OCC)nnn1[C@@H]1O[C@H](COC(C)=O)[C@@H](OC(C)=O)[C@H]1OC(C)=O,61.5%
4,Nc1nc(=O)n([C@H]2C[C@H](O)[C@@H](CO)O2)cc1C=O,107%
5,COc1ccccc1/C=C1\COc2ccc(O)c(O)c2C1=O,12.6%
6,COc1ccc(NC(=O)c2ccc(Nc3ncnc4[nH]c(C)c(C)c34)cc2)cc1,119%
7,CCn1c(SCC(=O)Nc2cccc(C(=O)/C=C/c3cc(OC)c(OC)c(OC)c3)c2)nc2ccccc2c1=O,31.8%
8,C=C1CC[C@@H]2[C@](C)(COC(C)=O)[C@H](OC(C)=O)CC[C@@]2(C)[C@@H]1CC(NCc1ccccc1)C1=CCOC1=O (stereo not given in full),22.9%
9,N#Cc1ccc(OC(=O)Nc2cc(Cl)cc(Cl)c2)cc1,-16.4% [100 µM] (active)
10,O=C(NCCCN1CCN(CCCNC(=O)C2CCCCC2)CC1)C1CCCCC1,110%
11,Brc1ccc(/C=C(/C2=NCCN2)n2ccc3ccccc32)cc1,50.8%
12,N#Cc1cc(-c2nc3ccccc3s2)c(=O)n(NS(=O)(=O)c2ccc(Cl)cc2)c1N,99.6%
13,COc1ncnc2c(-c3ccccc3)cn(COCc3ccccc3)c12,42.1%
14,C/C(Cc1ccc(Cl)cc1)=C(\c1ccc(OCCN2CCCCCC2)cc1)c1ccc(OC(=O)Cc2ccccc2)cc1,69%
15,CC/C(Cc1ccccc1)=C(\c1ccc(OCCN2CCCC2)cc1)c1ccc(OC(C)=O)cc1,62.8%
16,CC1=C2CC/C(C)=C/CC[C@]3(C)O[C@H]3CC/C(C)=C/[C@H]2OC1,98.6%
17,CCC/C=C(/C(C)=O)C(=O)OCC,88.3%
18,CC1CC(C)(C)OB(OC(C)CC(C)(C)OB2OC(C)CC(C)(C)O2)O1 (stereo not given),105%
19,COC(=O)Nc1nc2ccc(C(=O)c3ccccc3N(C)C3COC3)cc2[nH]1,23.8%
20,COc1ccc(Cn2c(Br)c3c(c2Br)-c2nc(N)sc2CC3)cc1,-5.61% (active)
